The supplement of paper PMC10849652
Of roughly 7,900 targets only a part is listed; those with a hit were picked by preference. About 0.6% of all pairs of compound and target were hits.

Tests used:
Assay in all cases: log2 fold change, soluble protein after heating vs DMSO (PISA); higher = thermal stabilisation; K562 cells, 10 uM, 30 min; active = over 0.2 and 3.5 SD of the protein, either way, in both replicates (recomputed)
[1] = compound: Cc1ccc(NC(=O)c2ccc(CN3CC[C@H](N(C)C)C3)c(C(F)(F)F)c2)cc1Nc1nccc(-c2cncnc2)n1 [bafetinib]
How it was run: (§1)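 Aliquots of K562 cells (2×10^6 cells/mL) treated with 10 μM compound for 30 min were heated for 3 min over 48°C-58°C. After pooling and extraction in PBS with 0.5% NP-40 at 4°C, soluble protein from a 21,000xg, 90 min spin was quantified by TMTpro 16plex LC-MS/MS with channel sums equalised. Thermal stability is expressed against control samples, from duplicates, as a log2 fold change.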

[2] = compound: Cc1cccc(CC(=O)N2CCc3c2ccc(-c2cn(C)c4ncnc(N)c24)c3F)n1
How it was run: as §1

[3] = compound: Cc1cn(-c2cc(NC(=O)c3ccc(C)c(Nc4nccc(-c5cccnc5)n4)c3)cc(C(F)(F)F)c2)cn1 [nilotinib]
How it was run: as §1

[4] = compound: Cc1nc(Nc2n[nH]c3c2CN(C(=O)N[C@H](CN(C)C)c2ccccc2)C3(C)C)c2sccc2n1
How it was run: as §1

[5] = compound: Cc1nc(Nc2ncc(C(=O)Nc3c(C)cccc3Cl)s2)cc(N2CCN(CCO)CC2)n1 [dasatinib]
How it was run: as §1

[6] = compound: Cc1ncc(-c2ccnc(Nc3ccc(S(C)(=O)=O)cc3)n2)n1C(C)C
How it was run: as §1

[7] = compound: Cn1cc(-c2ccc3c(c2)CCN3C(=O)Cc2cccc(C(F)(F)F)c2)c2c(N)ncnc21
How it was run: as §1

[8] = compound: Cn1cc(-c2ccc3nnc(C(F)(F)c4ccc5ncccc5c4)n3n2)cn1
How it was run: as §1

[9] = compound: Cn1cncc1[C@@](N)(c1ccc(Cl)cc1)c1ccc2c(c1)c(-c1cccc(Cl)c1)cc(=O)n2C [tipifarnib]
How it was run: as §1

[10] = compound: FC(F)(F)c1ccc(/C=C/c2nc(COc3ccc(CCCCn4ccnn4)cc3)co2)cc1 [mubritinib]
How it was run: as §1

[11] = compound: NC(=O)Nc1cc(-c2cccc(F)c2)sc1C(=O)N[C@H]1CCCNC1
How it was run: as §1

[12] = compound: NC(=O)c1cnc(N[C@@H]2CCCC[C@@H]2N)nc1Nc1cccc(-n2nccn2)c1
How it was run: as §1

[13] = compound: NC1(c2ccc(-c3nc4ccn5c(=O)[nH]nc5c4cc3-c3ccccc3)cc2)CCC1
How it was run: as §1

[14] = compound: NCC(=O)Nc1ccc(-n2nc(C(F)(F)F)cc2-c2ccc3c(ccc4ccccc43)c2)cc1
How it was run: as §1

[15] = compound: Nc1ccccc1NC(=O)c1ccc(CNC(=O)OCc2cccnc2)cc1 [entinostat]
How it was run: as §1

[16] = compound: O=C(CCCCCCC(=O)Nc1ccccc1)NO [vorinostat]
How it was run: as §1

[17] = compound: O=C(CCCCCCNC(=O)c1cnc(N(c2ccccc2)c2ccccc2Cl)nc1)NO [citarinostat]
How it was run: as §1

[18] = compound: O=C(O)c1ccc2c(c1)nc(Nc1cccc(Cl)c1)c1ccncc12 [silmitasertib]
How it was run: as §1

[19] = compound: O=C1NC(=O)C(c2cnc3ccccn23)=C1c1cn2c3c(cc(F)cc13)CN(C(=O)N1CCCCC1)CC2
How it was run: as §1

[20] = compound: c1cc(OCCN2CCCCC2)cc(-c2n[nH]c3ccc(-c4nnc[nH]4)cc23)c1
How it was run: as §1

Measured: log2 fold change

ASH2L (UniProt Q9UBL3)
inactive: [1] 0 | [2] -0.013 | [3] -0.008 | [4] -0.041 | [5] -0.004 | [6] 0.013 | [7] -0.07 | [8] -0.017 | [9] -0.041 | [10] -0.023 | [11] -0.025 | [12] -0.075 | [13] 0.002 | [14] -0.074 | [15] 0.025 | [16] 0.013 | [17] 0.044 | [18] 0.08 | [19] -0.064 | [20] -0.05

ATP6V0A2 (UniProt Q9Y487)
UniProt Q9Y487, sequence (Q9Y487 whole entry, looked up): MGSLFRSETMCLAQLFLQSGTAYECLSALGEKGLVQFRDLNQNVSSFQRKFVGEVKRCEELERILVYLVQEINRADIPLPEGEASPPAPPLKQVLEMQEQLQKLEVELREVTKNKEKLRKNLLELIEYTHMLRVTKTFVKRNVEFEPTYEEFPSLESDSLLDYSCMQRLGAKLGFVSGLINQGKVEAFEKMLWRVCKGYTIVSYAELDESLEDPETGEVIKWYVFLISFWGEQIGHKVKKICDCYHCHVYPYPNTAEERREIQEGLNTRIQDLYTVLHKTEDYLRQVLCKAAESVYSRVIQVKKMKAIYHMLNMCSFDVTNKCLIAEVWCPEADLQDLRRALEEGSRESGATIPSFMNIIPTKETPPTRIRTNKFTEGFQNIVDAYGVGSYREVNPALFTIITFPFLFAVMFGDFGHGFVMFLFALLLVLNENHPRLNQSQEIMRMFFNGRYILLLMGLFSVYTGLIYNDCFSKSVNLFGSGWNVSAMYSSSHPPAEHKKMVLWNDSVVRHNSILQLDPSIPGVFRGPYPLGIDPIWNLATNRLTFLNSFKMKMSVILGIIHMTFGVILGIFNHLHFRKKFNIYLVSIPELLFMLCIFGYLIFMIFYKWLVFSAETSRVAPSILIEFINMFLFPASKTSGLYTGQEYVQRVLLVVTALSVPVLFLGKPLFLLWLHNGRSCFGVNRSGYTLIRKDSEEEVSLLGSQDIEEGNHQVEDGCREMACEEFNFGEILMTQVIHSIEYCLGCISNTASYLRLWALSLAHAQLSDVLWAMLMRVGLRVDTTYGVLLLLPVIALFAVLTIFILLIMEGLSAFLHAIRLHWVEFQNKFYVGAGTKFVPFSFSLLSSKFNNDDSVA
inactive: [1] -0.041 | [2] 0.007 | [3] 0.035 | [4] 0.006 | [5] -0.006 | [6] -0.077 | [7] -0.019 | [8] 0.027 | [9] 0.008 | [10] -0.019 | [11] -0.002 | [12] -0.072 | [13] -0.143 | [14] -0.024 | [15] 0.021 | [16] 0 | [17] 0.036 | [18] 0.079 | [19] 0.061 | [20] -0.043

BZW2 (UniProt Q9Y6E2)
inactive: [1] -0.021 | [2] 0.073 | [3] -0.057 | [4] -0.04 | [5] -0.132 | [6] -0.019 | [7] 0.034 | [8] -0.004 | [9] -0.158 | [10] 0.095 | [11] 0.019 | [12] -0.055 | [13] -0.225 | [14] -0.066 | [15] 0.047 | [16] -0.003 | [17] 0.044 | [18] -0.001 | [19] -0.044 | [20] -0.069

ACSL1 (UniProt P33121)
UniProt P33121, sequence (P33121 whole entry, looked up): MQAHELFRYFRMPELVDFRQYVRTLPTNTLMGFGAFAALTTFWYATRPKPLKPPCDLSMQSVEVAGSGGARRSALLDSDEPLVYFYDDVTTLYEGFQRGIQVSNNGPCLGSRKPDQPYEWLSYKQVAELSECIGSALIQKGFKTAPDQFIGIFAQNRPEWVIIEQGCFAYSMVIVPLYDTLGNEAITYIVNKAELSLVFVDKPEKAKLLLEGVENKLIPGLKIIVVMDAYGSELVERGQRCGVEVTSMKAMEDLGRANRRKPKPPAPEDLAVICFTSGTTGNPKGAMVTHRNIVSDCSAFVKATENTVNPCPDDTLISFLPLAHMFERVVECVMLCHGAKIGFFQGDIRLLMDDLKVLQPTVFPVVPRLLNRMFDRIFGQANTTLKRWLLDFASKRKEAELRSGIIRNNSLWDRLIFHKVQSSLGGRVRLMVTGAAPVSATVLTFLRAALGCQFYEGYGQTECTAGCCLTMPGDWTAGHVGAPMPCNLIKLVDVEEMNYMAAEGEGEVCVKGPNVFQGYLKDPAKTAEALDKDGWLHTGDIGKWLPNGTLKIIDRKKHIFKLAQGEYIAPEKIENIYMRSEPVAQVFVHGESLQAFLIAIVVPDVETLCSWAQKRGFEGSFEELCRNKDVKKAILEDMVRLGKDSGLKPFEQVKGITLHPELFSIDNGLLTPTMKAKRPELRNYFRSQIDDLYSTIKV
inactive: [1] -0.178 | [2] -0.004 | [3] -0.003 | [4] -0.07 | [5] -0.076 | [6] -0.013 | [7] 0.027 | [8] 0.024 | [9] -0.015 | [10] -0.009 | [11] -0.058 | [12] -0.015 | [13] -0.091 | [14] -0.003 | [15] -0.034 | [16] 0.004 | [17] 0.071 | [18] 0.029 | [19] -0.038 | [20] -0.022

AURKA (UniProt O14965)
active: [4] 0.699
inactive: [1] 0.103 | [2] -0.113 | [3] -0.001 | [5] 0.365 | [6] 0.47 | [7] 0.073 | [8] -0.016 | [9] -0.054 | [10] -0.078 | [11] 0.077 | [12] -0.02 | [13] 0.059 | [14] -0.033 | [15] -0.072 | [16] -0.06 | [17] -0.036 | [18] 0.015 | [19] 0.105 | [20] -0.328

AMFR (UniProt Q9UKV5)
inactive: [1] -0.095 | [2] 0.099 | [3] -0.051 | [4] -0.016 | [5] -0.094 | [6] 0.049 | [7] 0.029 | [8] -0.06 | [9] 0.05 | [10] -0.018 | [11] -0.024 | [12] -0.128 | [13] -0.115 | [14] -0.075 | [15] 0.051 | [16] 0.055 | [17] 0.012 | [18] 0.07 | [19] -0.032 | [20] 0.021

BCAP29 isoform 2 (UniProt Q9UHQ4)
inactive: [1] -0.159 | [2] -0.027 | [3] -0.002 | [4] 0.035 | [5] 0.154 | [6] -0.018 | [7] 0 | [8] 0.04 | [9] 0.058 | [10] 0.02 | [11] 0.001 | [12] 0.049 | [13] 0.034 | [14] -0.094 | [15] -0.014 | [16] -0.064 | [17] -0.015 | [18] 0.031 | [19] -0.043 | [20] -0.036

ACSL3 (UniProt O95573)
inactive: [1] -0.066 | [2] 0.042 | [3] -0.086 | [4] -0.048 | [5] -0.06 | [6] 0.011 | [7] 0.029 | [8] 0.075 | [9] -0.042 | [10] 0 | [11] 0.009 | [12] -0.041 | [13] -0.095 | [14] -0.042 | [15] 0.047 | [16] 0.049 | [17] 0.047 | [18] 0.074 | [19] -0.045 | [20] 0.028

AARSD1 isoform 3 (UniProt Q9BTE6)
active: [13] -0.214
inactive: [1] 0.009 | [2] 0.065 | [3] -0.013 | [4] -0.038 | [5] -0.062 | [6] 0.031 | [7] -0.004 | [8] 0.002 | [9] 0.022 | [10] 0.064 | [11] -0.051 | [12] -0.008 | [14] -0.04 | [15] 0.054 | [16] -0.113 | [17] 0.033 | [18] 0.046 | [19] 0.008 | [20] 0.011

ATP6V0A1 isoform 3 (UniProt Q93050)
UniProt Q93050, sequence (Q93050 whole entry, looked up): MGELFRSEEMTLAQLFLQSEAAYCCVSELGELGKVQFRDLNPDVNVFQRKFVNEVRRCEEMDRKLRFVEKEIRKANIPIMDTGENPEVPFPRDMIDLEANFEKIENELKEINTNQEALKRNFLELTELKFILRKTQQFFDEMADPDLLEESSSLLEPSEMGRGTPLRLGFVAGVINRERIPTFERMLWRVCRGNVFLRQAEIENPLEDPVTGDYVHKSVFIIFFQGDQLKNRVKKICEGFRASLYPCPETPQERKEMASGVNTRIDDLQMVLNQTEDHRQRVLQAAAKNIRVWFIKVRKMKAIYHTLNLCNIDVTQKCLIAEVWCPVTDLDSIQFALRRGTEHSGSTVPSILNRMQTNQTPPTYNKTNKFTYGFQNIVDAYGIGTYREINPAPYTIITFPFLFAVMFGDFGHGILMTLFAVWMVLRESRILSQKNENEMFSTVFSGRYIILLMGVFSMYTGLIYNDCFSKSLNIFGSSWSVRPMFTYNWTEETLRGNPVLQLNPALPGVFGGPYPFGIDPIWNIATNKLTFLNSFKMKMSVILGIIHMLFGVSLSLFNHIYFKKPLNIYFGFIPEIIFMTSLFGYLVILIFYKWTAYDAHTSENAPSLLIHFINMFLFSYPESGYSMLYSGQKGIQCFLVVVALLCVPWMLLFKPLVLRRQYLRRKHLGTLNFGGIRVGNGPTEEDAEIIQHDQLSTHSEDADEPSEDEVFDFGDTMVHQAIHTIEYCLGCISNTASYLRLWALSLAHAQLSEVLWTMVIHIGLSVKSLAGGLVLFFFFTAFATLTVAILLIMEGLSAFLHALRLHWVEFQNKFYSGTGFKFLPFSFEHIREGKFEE
inactive: [1] -0.12 | [2] 0.153 | [3] -0.026 | [4] -0.029 | [5] 0.018 | [6] -0.079 | [7] -0.097 | [8] -0.098 | [9] 0.038 | [10] -0.026 | [11] -0.051 | [12] -0.207 | [13] -0.184 | [14] 0.008 | [15] 0.083 | [16] 0.062 | [17] 0.109 | [18] 0.102 | [19] 0.019 | [20] -0.112

BYSL (UniProt Q13895)
inactive: [1] 0.118 | [2] 0.034 | [3] -0.131 | [4] 0.163 | [5] -0.082 | [6] 0.064 | [7] -0.05 | [8] -0.003 | [9] -0.063 | [10] 0.062 | [11] -0.012 | [12] 0.053 | [13] -0.052 | [14] 0.062 | [15] 0.046 | [16] 0.058 | [17] -0.007 | [18] 0.085 | [19] 0.068 | [20] 0.001

AGRN (UniProt O00468)
UniProt O00468, sequence (O00468 whole entry, looked up): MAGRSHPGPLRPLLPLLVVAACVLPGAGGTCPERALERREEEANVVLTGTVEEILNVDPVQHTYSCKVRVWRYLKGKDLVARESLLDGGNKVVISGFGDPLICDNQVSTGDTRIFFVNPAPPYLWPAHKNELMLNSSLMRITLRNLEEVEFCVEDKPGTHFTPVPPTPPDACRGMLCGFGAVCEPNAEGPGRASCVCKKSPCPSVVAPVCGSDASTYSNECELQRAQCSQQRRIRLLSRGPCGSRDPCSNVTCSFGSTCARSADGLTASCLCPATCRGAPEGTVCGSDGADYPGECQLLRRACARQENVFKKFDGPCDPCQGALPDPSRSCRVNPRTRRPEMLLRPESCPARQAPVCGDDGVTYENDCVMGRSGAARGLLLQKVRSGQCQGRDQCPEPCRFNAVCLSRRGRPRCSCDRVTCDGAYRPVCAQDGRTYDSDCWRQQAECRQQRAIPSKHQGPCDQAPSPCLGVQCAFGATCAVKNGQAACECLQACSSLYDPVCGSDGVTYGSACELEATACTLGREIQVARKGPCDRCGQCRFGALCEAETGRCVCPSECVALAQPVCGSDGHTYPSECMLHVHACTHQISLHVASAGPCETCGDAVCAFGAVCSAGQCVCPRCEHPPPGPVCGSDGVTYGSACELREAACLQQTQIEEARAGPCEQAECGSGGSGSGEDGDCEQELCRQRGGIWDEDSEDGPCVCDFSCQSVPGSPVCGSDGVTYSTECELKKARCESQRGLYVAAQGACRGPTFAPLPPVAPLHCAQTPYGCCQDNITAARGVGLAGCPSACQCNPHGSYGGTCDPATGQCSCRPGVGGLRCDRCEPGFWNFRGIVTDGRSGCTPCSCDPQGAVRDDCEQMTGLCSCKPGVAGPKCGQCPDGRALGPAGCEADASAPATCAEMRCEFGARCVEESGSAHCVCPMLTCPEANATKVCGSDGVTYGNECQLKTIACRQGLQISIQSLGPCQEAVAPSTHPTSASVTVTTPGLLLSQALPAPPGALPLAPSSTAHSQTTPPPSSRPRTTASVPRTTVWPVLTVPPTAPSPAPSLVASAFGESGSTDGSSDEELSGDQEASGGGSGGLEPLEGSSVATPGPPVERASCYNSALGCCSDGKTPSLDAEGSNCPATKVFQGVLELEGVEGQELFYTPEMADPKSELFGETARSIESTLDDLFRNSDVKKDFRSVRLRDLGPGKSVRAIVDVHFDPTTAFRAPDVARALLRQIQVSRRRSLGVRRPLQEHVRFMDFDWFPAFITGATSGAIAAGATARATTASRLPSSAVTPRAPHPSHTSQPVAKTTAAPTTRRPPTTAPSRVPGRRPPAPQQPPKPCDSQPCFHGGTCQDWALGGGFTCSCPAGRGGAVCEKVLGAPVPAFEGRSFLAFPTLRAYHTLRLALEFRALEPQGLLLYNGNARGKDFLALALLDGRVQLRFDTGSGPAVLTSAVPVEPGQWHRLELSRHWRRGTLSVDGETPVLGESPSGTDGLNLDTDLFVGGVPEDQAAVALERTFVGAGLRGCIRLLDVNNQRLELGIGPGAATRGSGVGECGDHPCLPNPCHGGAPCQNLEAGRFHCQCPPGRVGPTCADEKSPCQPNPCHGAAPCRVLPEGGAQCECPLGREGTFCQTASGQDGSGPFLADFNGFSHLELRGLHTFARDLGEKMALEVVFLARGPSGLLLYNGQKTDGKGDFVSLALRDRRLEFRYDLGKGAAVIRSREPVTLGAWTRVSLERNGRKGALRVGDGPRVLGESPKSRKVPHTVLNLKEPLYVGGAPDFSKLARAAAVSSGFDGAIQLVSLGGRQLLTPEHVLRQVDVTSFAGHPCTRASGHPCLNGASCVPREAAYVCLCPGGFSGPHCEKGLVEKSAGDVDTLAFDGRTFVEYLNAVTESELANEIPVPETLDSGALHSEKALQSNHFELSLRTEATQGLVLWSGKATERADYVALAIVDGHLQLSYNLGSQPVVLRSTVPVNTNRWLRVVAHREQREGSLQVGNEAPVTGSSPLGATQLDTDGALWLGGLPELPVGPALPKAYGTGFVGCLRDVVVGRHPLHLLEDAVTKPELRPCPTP
inactive: [1] 0.006 | [2] 0.001 | [3] -0.034 | [4] -0.035 | [5] 0.355 | [6] -0.086 | [7] 0.03 | [8] 0.162 | [9] 0.165 | [10] -0.079 | [11] 0.016 | [12] 0.053 | [13] 0.033 | [14] 0.02 | [15] 0.035 | [16] -0.126 | [17] 0.01 | [18] -0.073 | [19] 0.087 | [20] -0.238

ACAD9 (UniProt Q9H845)
inactive: [1] -0.061 | [2] -0.022 | [3] 0 | [4] 0.021 | [5] 0.125 | [6] -0.023 | [7] 0.047 | [8] 0.014 | [9] 0.055 | [10] 0.067 | [11] -0.009 | [12] -0.051 | [13] -0.036 | [14] -0.012 | [15] -0.021 | [16] 0.033 | [17] 0.035 | [18] 0.021 | [19] -0.016 | [20] 0.007

BECN1 (UniProt Q14457)
UniProt Q14457, sequence (Q14457 whole entry, looked up): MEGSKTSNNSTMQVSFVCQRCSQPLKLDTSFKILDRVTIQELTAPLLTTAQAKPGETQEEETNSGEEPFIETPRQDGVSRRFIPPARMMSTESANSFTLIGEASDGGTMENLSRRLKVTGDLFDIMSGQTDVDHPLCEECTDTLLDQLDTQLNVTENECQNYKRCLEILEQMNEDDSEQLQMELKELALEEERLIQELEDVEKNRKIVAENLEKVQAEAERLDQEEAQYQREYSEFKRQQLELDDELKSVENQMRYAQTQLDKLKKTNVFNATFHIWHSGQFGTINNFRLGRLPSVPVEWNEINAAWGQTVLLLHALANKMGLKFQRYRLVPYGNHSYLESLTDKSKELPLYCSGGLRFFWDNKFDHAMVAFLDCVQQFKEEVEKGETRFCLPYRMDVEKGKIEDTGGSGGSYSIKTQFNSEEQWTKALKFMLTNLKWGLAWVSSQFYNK
inactive: [1] 0.063 | [2] -0.032 | [3] 0.032 | [4] -0.025 | [5] -0.072 | [6] 0.076 | [7] -0.015 | [8] -0.038 | [9] -0.003 | [10] 0.023 | [11] 0.045 | [12] 0.083 | [13] -0.006 | [14] -0.016 | [15] -0.024 | [16] -0.073 | [17] -0.046 | [18] 0.026 | [19] -0.071 | [20] 0.021

ATP1A4 (UniProt Q13733)
inactive: [1] 0.038 | [2] 0.036 | [3] 0.058 | [4] -0.041 | [5] 0.076 | [6] 0.033 | [7] 0.028 | [8] -0.041 | [9] -0.039 | [10] 0.001 | [11] 0.023 | [12] 0.069 | [13] 0.059 | [14] -0.03 | [15] -0.001 | [16] -0.002 | [17] 0.121 | [18] 0.007 | [19] 0.176 | [20] -0.088

ATP1A1 (UniProt P05023)
inactive: [1] 0.018 | [2] 0.102 | [3] 0.062 | [4] 0.008 | [5] 0.07 | [6] 0.005 | [7] 0.04 | [8] 0.001 | [9] -0.011 | [10] 0.023 | [11] -0.055 | [12] 0.093 | [13] 0.116 | [14] 0.07 | [15] -0.04 | [16] 0.03 | [17] -0.003 | [18] -0.062 | [19] -0.077 | [20] 0.003
